The list is not random: actives were taken first. Their share in the collection is about 3.2%.
DSG3 Ab inh: human desmoglein-3 autoantibody binding inhibition | P32926 | DSG3-coupled beads, scFv-anti-DSG3-GFP binding, flow cytometry; hits give low values | binding (percent of control), % at 10 µM | 0.48% of 310,000 active;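 active means binding more than 3 SD below its plate's average and above zero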;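 further: hits lower antibody fragment binding to DSG3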
Target sequence (P32926 whole entry, looked up, the tested form may be a part): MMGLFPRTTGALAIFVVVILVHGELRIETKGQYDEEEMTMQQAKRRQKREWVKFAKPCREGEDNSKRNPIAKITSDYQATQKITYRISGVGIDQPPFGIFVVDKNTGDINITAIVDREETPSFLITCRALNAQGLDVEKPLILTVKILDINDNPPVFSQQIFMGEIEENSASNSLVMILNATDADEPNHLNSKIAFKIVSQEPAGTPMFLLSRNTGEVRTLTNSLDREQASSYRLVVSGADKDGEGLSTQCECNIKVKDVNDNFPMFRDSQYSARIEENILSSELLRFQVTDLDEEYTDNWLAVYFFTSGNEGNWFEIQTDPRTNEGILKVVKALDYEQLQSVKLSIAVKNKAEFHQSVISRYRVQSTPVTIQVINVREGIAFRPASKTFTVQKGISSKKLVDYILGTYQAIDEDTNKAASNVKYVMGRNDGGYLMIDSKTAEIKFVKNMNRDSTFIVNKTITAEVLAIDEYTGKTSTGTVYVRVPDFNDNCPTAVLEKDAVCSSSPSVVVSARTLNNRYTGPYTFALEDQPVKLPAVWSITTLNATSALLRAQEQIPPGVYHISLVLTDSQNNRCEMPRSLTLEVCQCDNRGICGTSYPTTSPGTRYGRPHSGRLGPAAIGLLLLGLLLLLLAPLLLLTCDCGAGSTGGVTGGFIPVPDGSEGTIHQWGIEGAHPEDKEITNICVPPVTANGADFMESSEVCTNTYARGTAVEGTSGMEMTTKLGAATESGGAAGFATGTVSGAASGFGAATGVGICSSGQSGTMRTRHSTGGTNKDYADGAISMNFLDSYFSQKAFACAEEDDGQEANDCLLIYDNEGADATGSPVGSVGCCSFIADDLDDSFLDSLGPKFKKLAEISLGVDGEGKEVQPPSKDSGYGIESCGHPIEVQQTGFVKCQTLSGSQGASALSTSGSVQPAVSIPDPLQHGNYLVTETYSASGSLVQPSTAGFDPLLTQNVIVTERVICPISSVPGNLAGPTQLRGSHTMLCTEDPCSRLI
MsrA inh: inhibits bovine methionine sulfoxide reductase A | AID 651718 | purified bovine MsrA, absorbance read-out | 0.75% of 360,000 active | inhibition, % at 15.5 µM; in the data active means inhibition above about 4.5%
NadD inh: NadD (S. aureus) enzyme inhibition; purified NadD enzyme, colorimetric absorbance read-out; inhibition, % at 20 µM; 0.78% of 360,000 active; in the data active means inhibition above about 26%
DAGLB inh: diacylglycerol lipase beta (human) inhibition; 0.059% of 340,000 active; inhibition, % at 5.17 µM; AID 504411; HEK293T DAGLB membrane lysate, EnzChek fluorogenic substrate; Q8NCG7; in the data active means inhibition above about 34%
rCAG RNA binder: molecules binding r(CAG) RNA repeats | r(CAG) RNA repeat, TO-PRO-1 dye displacement fluorescence | inhibition, % at 3 µM | 1.3% of 370,000 active | AID 651821;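 active means inhibition above the plate cutoff, the mean of all test compounds on that plate plus 3 SD, cut at about 35% in these data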;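 further: higher means more dye released from RNA so lower well fluorescence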
MsrA act: activators of bovine methionine sulfoxide reductase A. purified bovine MsrA, absorbance read-out. activation, % at 10.6 µM. 0.3% of 360,000 active. AID 602163; in the data active means activation above about 7.5%
Of the large screens only hits and unclear results are named; the others gave an inactive call.

COC(=O)c1sc(=S)n(-c2cc(F)ccc2F)c1N	MsrA inh 4.6
CC(C(=O)Nc1ccccc1Br)c1ccc([N+](=O)[O-])cc1 (stereo not drawn)	none
COc1cc(NC(=O)C2CC(c3ccccc3O)=NO2)cc(OC)c1OC (stereo not drawn)	none
CN(C)S(=O)(=O)c1cccc(NC(=S)N/N=C/c2ccc(O)c(O)c2O)c1	rCAG RNA binder 59
O=C(CSc1nnc(-c2ccncc2)n1Cc1ccccc1)NC1CCCc2ccccc21 (stereo not drawn)	none
Cc1ccc([C@H]2C[C@H](O)[C@@H](n3cc(C4CC4)nn3)CN2Cc2cccs2)cc1	none (no result: DSG3 Ab inh)
S=c1[nH]nc(COc2ccccc2)n1/N=C/C=C/c1ccco1	DSG3 Ab inh 81.0 (no result: DAGLB inh)
COC(=O)[C@]12C[C@H](CC(=O)NCc3cccs3)C(=O)N(CCc3ccc(OC)c(OC)c3)C1=C[C@H](COCc1ccccc1)O[C@@H]2C	none (no result: DSG3 Ab inh, MsrA inh, NadD inh, DAGLB inh, MsrA act)
O=C(N/N=C/c1cc([N+](=O)[O-])ccc1O)c1cccc(NC(=O)c2cccc(Cl)c2)c1	NadD inh 63
O=[N+]([O-])c1nccn1CC(O)CCN1CCOCC1 (stereo not drawn)	none (no result: DSG3 Ab inh, NadD inh, DAGLB inh, MsrA act)
OC(c1ccccc1)C(O)c1ccccc1 (stereo not drawn)	DSG3 Ab inh 91 (no result: DAGLB inh)
Cc1ccc(NC(=O)COC(=O)CCC(=O)c2cccs2)c(C)c1	DSG3 Ab inh 91
O=C(C[n+]1ccc2ccccc2c1)c1cccc2ccccc12	none
O=C1N=C(N2CCC(Cc3ccccc3)CC2)S/C1=C/c1cn[nH]c1-c1ccccc1	NadD inh 41
COc1ccc(Nc2c(CCc3ccccc3)nc3nc(C)cc(C)n23)cc1	none (no result: DSG3 Ab inh, DAGLB inh)
Cc1cc2cc(CNC(=O)Cc3cccs3)ccc2n1C	DSG3 Ab inh 64 (no result: MsrA inh, rCAG RNA binder)
CC1CCCCC1C(=O)N1CCC(Oc2cccnc2)CC1 (stereo not drawn)	none (no result: DSG3 Ab inh, MsrA inh, NadD inh, DAGLB inh, MsrA act)
CC(C)C(C#CC1CC1)N(Cc1ccc2c(c1)OCO2)C(N)=NC(=O)/C=C/c1ccccc1 (stereo not drawn)	none (no result: DSG3 Ab inh, MsrA inh, NadD inh, DAGLB inh, MsrA act)
C(=C\c1ccccc1)/C=N/Nc1nc2ccccc2[nH]1	none
CC(C)c1ccccc1NS(=O)(=O)N(C)C	DSG3 Ab inh 49
O=C(/C=C/c1ccc([N+](=O)[O-])cc1)OCC(=O)N1CCCC1	DSG3 Ab inh 77
CN(C)S(=O)(=O)c1cccc(NC(=O)COC(=O)c2cc3ccccc3oc2=O)c1	DSG3 Ab inh 71
COc1ccc(OC)c(C2/C(=C(/O)c3cnn(-c4ccccc4)c3C)C(=O)C(=O)N2CCN(C)C)c1 (stereo not drawn)	none
COc1ccc(C2NC(=S)NC3=C2CCCC3=C2SCCS2)cc1 (stereo not drawn)	NadD inh 61
C=CCn1cccc(C(=O)Nc2cc(OC)ccc2OC)c1=O	MsrA inh 4.7
COC(=O)[C@]12CCCCC=C1N(Cc1ccco1)C(=O)[C@H](CC(=O)N1CCC(c3ccccc3)CC1)C2	none (no result: DSG3 Ab inh, DAGLB inh)
O=C(O)CCn1cc(/C=C2\SC(=S)NC2=O)c(-c2ccccc2)n1	none (no result: DSG3 Ab inh, DAGLB inh)
COC(=O)[C@H](C(C)C)N1Cc2nnn(Cc3ccccc3)c2-c2cc(F)ccc2S1(=O)=O	none (no result: DSG3 Ab inh, MsrA inh, NadD inh, DAGLB inh, MsrA act)
COC(=O)c1ccccc1NC1=C/C(=N\S(=O)(=O)c2ccc(C(=O)O)cc2)c2ccccc2C1=O	NadD inh 47 (no result: MsrA inh, rCAG RNA binder)
O=C(CNC(=O)c1ccc(Br)cc1)N=Nc1c(O)[nH]c2ccc([N+](=O)[O-])cc12	DSG3 Ab inh 35
CC1CCN(c2cc(N3CCC(C)CC3)c([N+](=O)[O-])cc2/C=C(\C#N)c2nn(-c3ccccc3)c(N)c2C#N)CC1	NadD inh 51 (no result: DSG3 Ab inh)
O=c1/c(=C\c2cccn2-c2ccccc2)sc2nc3ccccc3n12	none
Cc1ccc(-c2nc(CS(=O)CC(=O)NCCC(C)C)c(C)o2)cc1 (stereo not drawn)	DSG3 Ab inh 72 (no result: MsrA inh, rCAG RNA binder)
Cc1ccc(-n2c(SCC(=O)Nc3ccccc3-c3ccccc3)nnc2-c2cccs2)cc1	none (no result: DSG3 Ab inh, MsrA inh, NadD inh, DAGLB inh, MsrA act)
CC(=O)c1ccc(Nc2nc(C(C)N)cs2)cc1 (stereo not drawn)	MsrA inh 4.6 (no result: DSG3 Ab inh, DAGLB inh)
C=CCCC1(CCC)C(=O)/C(=C(\O)c2ccccc2)C(=O)C(CCC)=C1OC (stereo not drawn)	none (no result: DSG3 Ab inh, MsrA inh, NadD inh, DAGLB inh, MsrA act)
COc1ccc(-c2cc(C(F)(F)F)nc(N3CCN(C)CC3)n2)cc1	none (no result: DSG3 Ab inh)
Cc1c(NC(=O)C2CCCN(S(=O)(=O)c3ccc(Cl)s3)C2)c(=O)n(-c2ccccc2)n1C (stereo not drawn)	none (no result: DSG3 Ab inh, MsrA inh, NadD inh, DAGLB inh, MsrA act)
COCc1cn(-c2nc3ccccc3s2)nn1	none (no result: DSG3 Ab inh, DAGLB inh)
N#Cc1ccsc1NC(=O)COC(=O)c1ccc2ccccc2c1	DSG3 Ab inh 63
O=C(COc1ccc(Cl)cc1)Nc1ccc(N2CCN(C(=O)c3ccco3)CC2)cc1	DSG3 Ab inh 72
O=C(O)CCCCCN1C(=O)/C(=C\c2cn(-c3ccccc3)nc2-c2cccs2)SC1=S	NadD inh 32
CCn1c(C(=O)O)c(CC(=O)Nc2cccc(C(F)(F)F)c2)c2ccccc21	rCAG RNA binder 35
CC(C)(C)NS(=O)(=O)c1ccc(NC(=O)c2cc(-c3ccccc3)nc3ccccc23)cc1	DSG3 Ab inh 65
CSCCCNC(=O)CN1C(=O)C2CCCCN2C(=O)c2ccccc21 (stereo not drawn)	none (no result: DSG3 Ab inh, MsrA inh, NadD inh, DAGLB inh, MsrA act)
CC(C)(C)c1ccc(CC(=O)N2CCC2(C)C(=O)Nc2cnc3ccccc3c2)cc1 (stereo not drawn)	none (no result: DSG3 Ab inh, DAGLB inh)
CNC(=O)c1sc(-c2ccccc2)nc1C	none
CC1CCCC(C)N1/N=C/c1cc(Br)c(O)c(Br)c1 (stereo not drawn)	MsrA inh 4.6 (no result: DSG3 Ab inh, NadD inh, DAGLB inh, MsrA act)
O=C(O)c1ccc(COc2ccc3ccccc3c2/C=C2/NC(=O)N(Cc3ccc(F)cc3)C2=O)cc1	none
O=[N+]([O-])c1ccc(N2CCCCC2)cc1	none (no result: DAGLB inh)
CCOC(=O)c1nn(-c2ccccc2)c(=O)c2c(NC(C)=O)scc12	DSG3 Ab inh 62
Cc1cccc(C(=O)Nc2nc3ncccn3c2-c2ccc(F)cc2)c1	none (no result: DSG3 Ab inh, MsrA inh, NadD inh, DAGLB inh, MsrA act)
COc1ccc(/C=C/C(=O)c2ccc[nH]2)c(OC)c1OC	MsrA inh 4.6
Cn1nc(-c2ccc(Cl)cc2)c2cc(C(=O)N3CCN(c4ccccn4)CC3)sc21	DSG3 Ab inh -3.6 (no result: MsrA inh, rCAG RNA binder)
COc1cc(/C=C(\C#N)C(=O)NCC2CCCO2)ccc1O (stereo not drawn)	none
CCOC(=O)C1(Cc2cccc(Cl)c2)CCCN(C(=O)c2ccc(C)nc2)C1 (stereo not drawn)	DSG3 Ab inh 67
O=C(NCCc1ccc(F)cc1)C(=O)Nc1cc2c3c(c1)CC(=O)N3CCC2	none

Screening data deposited in PubChem by several laboratories.
